From PubChem BioAssay AID652115 (Broad Institute, 2013)
Where “and” joins values, the source holds several entries; their conditions need not be identical. Equal values may be shown once. Hit rate of the full screen: of about 330,000 compounds, about 3,800 (1.2%) were called active. No stated cut-off is given here; in the data, active means inhibition above about 15%; inconclusive means no clear call, values can overlap the other calls; inactive means below that. The entries come from a sample that favours actives as a whole. A structure can be active in one record and inactive in another.

The compounds below were run against NAD-dependent protein deacylase sirtuin-5, mitochondrial (Homo sapiens) (UniProt Q9NXA8) (assay: blockers of sirtuin-5 deacylase activity – biochemical, fluorescence imaging, single point, set 5, primary screen (AID 652115)). Settings: Purified SirT5, succinyl-peptide AMC, trypsin-coupled fluorescence; at 15 µM; stronger effect = higher value.
Sequence of NAD-dependent protein deacylase sirtuin-5, mitochondrial (Homo sapiens) (Q9NXA8 whole entry, looked up): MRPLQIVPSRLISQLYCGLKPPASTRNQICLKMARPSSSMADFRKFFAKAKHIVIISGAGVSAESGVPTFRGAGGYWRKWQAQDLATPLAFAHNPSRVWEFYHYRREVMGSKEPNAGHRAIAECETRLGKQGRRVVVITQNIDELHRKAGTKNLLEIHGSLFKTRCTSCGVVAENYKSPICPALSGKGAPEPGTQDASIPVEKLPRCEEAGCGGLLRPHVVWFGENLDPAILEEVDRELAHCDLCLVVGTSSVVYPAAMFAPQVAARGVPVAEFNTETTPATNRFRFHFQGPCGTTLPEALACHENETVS

| SMILES | inhibition |
| --- | --- |
| Cc1cc2cc(CN(Cc3cccs3)Cc3nnnn3CC3CCCO3)c(=O)[nH]c2cc1C (stereo not drawn) | -2.28% (inactive) |
| CCCNC(=O)Nc1ccc2c(c1)C(=O)N(C)C[C@H](OC)[C@H](C)CN(Cc1cccnc1)[C@@H](C)CO2 | 0.086% (inactive) |
| O=C1/C(=C/c2ccc3c(c2)OCO3)CCC/C1=C\c1ccc2c(c1)OCO2 | 15.2% (active) |
| CCN(CC(=O)Nc1ccc2c(c1)OCO2)S(=O)(=O)c1ccccc1 | -11.2% (inactive) |
| COCCNC(=O)C1CCN(S(=O)(=O)c2ccc3c(c2)OCCO3)CC1 | -1.09% (inactive) |
| C[C@@H]1CN([C@@H](C)CO)C(=O)c2ccccc2-c2ccccc2CO[C@H]1CN(C)C(=O)Nc1ccccc1 | -1.46% (inactive) |
| CCC(=O)Nc1ccc2c(c1)C(=O)N(C)C[C@@H](OC)[C@H](C)CN(Cc1cccnc1)[C@@H](C)CO2 | -0.588% (inactive) |
| O=C(C[C@@H]1CC[C@@H]2[C@H](COC[C@@H](O)CN2Cc2ccc(F)cc2)O1)NCc1ccncn1 | 2.45% (inactive) |
| C[C@@H]1CN([C@@H](C)CO)S(=O)(=O)c2ccc(-c3ccc(F)cc3)cc2O[C@@H]1CN(C)CC1CC1 | -1.76% (inactive) |
| CC(C)CC#Cc1ccc2c(c1)O[C@H](CN(C)S(=O)(=O)c1cccc(F)c1)[C@@H](C)CN([C@@H](C)CO)S2(=O)=O | 19.1% (active) |
| C=CCN1C(=O)C(O)(CC(=O)c2ccccn2)c2ccccc21 (stereo not drawn) | 26.6% (active) |
| CC(C)(C)OC(=O)N[C@H](C(=O)OC(C)(C)C)c1ccc(Br)cc1 | 0.762% (inactive) |
| Cc1ccc(S(=O)(=O)Nc2ccc3c(c2)C(=O)N([C@@H](C)CO)C[C@@H](C)[C@H](CN(C)Cc2ccc4c(c2)OCO4)OCCCC[C@@H](C)O3)cc1 | 4.41% (inactive) |
| COc1ccccc1-n1c(SCC(=O)Nc2cccc(C(=O)O)c2)nnc1-c1ccccc1O | 3.18% (inactive) |
| Oc1c(Cl)cc(Cl)c(Cl)c1Cc1c(O)c(Cl)cc(Cl)c1Cl | 16% (active) |
| Cc1noc(C)c1NC(=O)N(C)C[C@@H]1Oc2cc(C#CCC(C)C)ccc2S(=O)(=O)N([C@H](C)CO)C[C@@H]1C | 10.8% (inactive) |
| COCC#Cc1ccc2c(c1)O[C@@H](CN(C)S(C)(=O)=O)[C@H](C)CN([C@H](C)CO)S2(=O)=O | -0.381% (inactive) |
| O=C(C[C@@H]1CC[C@@H]2[C@H](COC[C@H](O)CN2Cc2cccc(C(F)(F)F)c2)O1)NCc1ccc(F)cc1 | 16.6% (active) |
| CN(C)CC(=O)Nc1ccc2c(c1)[C@H]1C[C@@H](CC(=O)NCc3ccc(Cl)cc3)O[C@@H](CO)[C@H]1O2 | 4.32% (inactive) |
| Cc1ccc(C(=O)OCC(=O)N2CCCCCC2)cc1S(=O)(=O)N1CCOCC1 | 1.4% (inactive) |
| C[C@H]1CN([C@@H](C)CO)C(=O)c2c(c3ccccc3n2C)-c2ccccc2CO[C@H]1CN(C)S(=O)(=O)c1ccc(C#N)cc1 | 3.54% (inactive) |
| CN1c2ccc(-c3ccccc3F)cc2[C@H]2[C@H](CCN2C(=O)Cc2ccccn2)[C@H]1CO | 2.91% (inactive) |
| CC(=O)Oc1ccc2c(=O)oc(-c3ccc([N+](=O)[O-])cc3)nc2c1 | -2.32% (inactive) |

| SMILES | inhibition |
| --- | --- |
| C[C@@H]1CN([C@H](C)CO)C(=O)c2c(c3ccccc3n2C)-c2ccccc2CO[C@H]1CN(C)Cc1ccc(F)cc1 | 8.7% (inactive) |
| COc1cc(C2C3=C(CCCC3=O)OC3=C2C(=O)CCC3)ccc1OCC(=O)Nc1ccccc1 | 1.24% (inactive) |
| O=C(Nc1ccc(F)cc1)N[C@H]1CC[C@H](CCn2cc(-c3ccc(F)cc3)nn2)O[C@@H]1CO | 3.97% (inactive) |
| O=C(CN1CCOCC1)N1CCCCN2[C@H](CO)[C@H](c3ccc(-c4ccccc4)cc3)[C@@H]2C1 | -2.91% (inactive) |
| C[C@@H]1CN([C@H](C)CO)S(=O)(=O)c2ccc(-c3cncnc3)cc2O[C@H]1CN(C)C(=O)Cc1ccccc1 | 1.64% (inactive) |
| CC(C)(C)OC(=O)Nc1ccc([C@@H](NC(=O)OC(C)(C)C)C(=O)OC(C)(C)C)cc1 | 4.38% (inactive) |
| CN1C(=O)c2cc(NC(=O)Cc3cccs3)ccc2OC[C@@H]2O[C@@H](CC(=O)N[C@@H]3CCN(Cc4ccccc4)C3)CC[C@H]21 | -2.4% (inactive) |
| CS(=O)(=O)c1ccc2nc(NC(=O)c3ccc(Cl)nc3)sc2c1 | 2.94% (inactive) |
| O=C(C[C@H]1C[C@@H]2c3cc(NC(=O)CC4CC4)ccc3O[C@@H]2[C@H](CO)O1)NCc1ccccn1 | -3.34% (inactive) |
| C[C@@H]1CN([C@@H](C)CO)S(=O)(=O)c2ccc(C#CCN(C)C)cc2O[C@@H]1CN(C)C(=O)CC1CC1 | 1.11% (inactive) |
| CN(C)[C@@H]1C(=O)C(C(N)=O)=C(O)[C@@]2(O)C(=O)C3=C(O)c4c(O)ccc(Cl)c4[C@@H](O)[C@H]3C[C@@H]12 | 6.39% (inactive) |
| C[C@@H]1CN([C@@H](C)CO)C(=O)Cc2cc(NC(=O)Nc3cccc4ccccc34)ccc2O[C@H]1CN(C)CC1CCCCC1 | -4.93% (inactive) |
| Cc1ccc(S(=O)(=O)N2C[C@H](O)COC[C@H]3O[C@H](CC(=O)N[C@H]4CCN(Cc5ccccc5)C4)CC[C@@H]32)cc1 | -1.53% (inactive) |
| CN1c2ccc(-c3ccccc3)cc2[C@@H]2[C@@H](CCN2C(=O)c2ccccc2)[C@H]1CO | 6.95% (inactive) |
| COc1ccc(C#Cc2ccc3c(c2)[C@]2(C(=O)N3)[C@H](c3ccccc3OCCO)N3[C@H](c4ccccc4)[C@H](c4ccccc4)OC(=O)[C@H]3[C@@H]2C(=O)N2CCCCCCC2)cc1 | 0.608% (inactive) |
| O=C(Nc1c(C(=O)N2CCCCC2)cnn1-c1ccccc1)c1ccco1 | 0.316% (inactive) |
| COc1ccc(S(=O)(=O)Nc2ccc3c(c2)C(=O)N([C@@H](C)CO)C[C@@H](C)[C@H](CN(C)Cc2ccc(C(F)(F)F)cc2)OCCCC[C@@H](C)O3)cc1 | 16.7% (active) |
| C[C@@H]1CN([C@H](C)CO)C(=O)Cc2cc(NC(=O)CCC(F)(F)F)ccc2O[C@@H]1CN(C)Cc1ccncc1 | -3.99% (inactive) |
| CC(C)C(=O)Nc1ccc2c3c(cccc13)CC2 | 18.7% (active) |
| CCNC(=O)C[C@@H]1CC[C@@H]2[C@@H](COc3ccc(NC(C)=O)cc3C(=O)N2C)O1 | 1.4% (inactive) |
| C[C@@H]1CN([C@@H](C)CO)C(=O)c2cc(NC(=O)C3CC3)ccc2O[C@H]1CN(C)C | 41.9% (active) and -3.15% (inactive) |
| O=C(CN1CCOCC1)N1CCCCN2[C@H](C1)[C@H](c1ccc(-c3ccccc3F)cc1)[C@@H]2CO | 22.6% (active) |
| O=S(=O)(Cc1ccccc1)c1nc2ccccc2n1Cc1ccccn1 | 21.7% (active) |

| SMILES | inhibition |
| --- | --- |
| CCNC(=O)C[C@@H]1CC[C@@H]2[C@H](COc3ccc(NS(=O)(=O)c4ccccc4C)cc3C(=O)N2C)O1 | -4.85% (inactive) |
| C[C@H]1CN([C@@H](C)CO)C(=O)c2cc(NC(=O)Cc3cn(C)c4ccccc34)ccc2O[C@@H]1CN(C)Cc1ccc(Cl)c(Cl)c1 | 22.6% (active) |
| CC(C)NC(=O)N(C)C[C@@H]1Oc2ccc(NC(=O)C3CC3)cc2C(=O)N([C@@H](C)CO)C[C@H]1C | 0.185% (inactive) |
| Cc1ccccc1NC(=O)Cn1c(=O)n(CC2CCCO2)c(=O)c2ccccc21 (stereo not drawn) | -0.914% (inactive) |
| O=C(C[C@@H]1CC[C@@H]2[C@H](COC[C@@H](O)CN2Cc2ccc(Cl)cc2)O1)NCc1ccccc1Cl | -1.3% (inactive) |
| CC(C)NC(=O)N1CC(=O)N2[C@@H](CO)[C@H](c3ccc(C#CCN(C)C)cc3)[C@@H]2C1 | -1.28% (inactive) |
| CCC(=O)N1[C@@H]2c3ccc(-c4ccc(F)cc4)c(=O)n3C[C@H]1[C@H](CO)[C@H]2C(=O)N(C)C | -32.2% (inactive) |
| COCC#Cc1ccc([C@H]2[C@@H](CO)N3C(=O)CN(C(=O)C4CCCC4)C[C@@H]23)cc1 | 0.614% (inactive) |
| COc1ccc(S(=O)(=O)N(C)C[C@@H]2OCCCC[C@H](C)Oc3ccc(NC(=O)NC(C)C)cc3C(=O)N([C@@H](C)CO)C[C@@H]2C)cc1 | 0.637% (inactive) |
| O=C(C[C@@H]1CC[C@H](NC(=O)C2CCOCC2)[C@@H](CO)O1)Nc1ccccc1 | -0.611% (inactive) |
| C[C@@H]1CN([C@H](C)CO)C(=O)c2cc(C#CCC3CCCC3)cnc2O[C@H]1CN(C)Cc1ccccn1 | -6.11% (inactive) |
| C[C@@H]1CN([C@@H](C)CO)S(=O)(=O)c2ccc(-c3cccc(F)c3)cc2O[C@@H]1CN(C)S(=O)(=O)c1ccccc1 | 12% (inactive) |
| COc1ccc(S(=O)(=O)Nc2ccc3c(c2)C(=O)N([C@@H](C)CO)C[C@H](C)[C@@H](CN(C)S(=O)(=O)c2ccc(F)cc2)OCCCC[C@H](C)O3)cc1 | 3.5% (inactive) |
| COc1ccc(Cn2c(=S)[nH]c3cc(C(=O)NCCCN4CCOCC4)ccc3c2=O)cc1 | -1.07% (inactive) |
| Cc1cc(C)c2[nH]c(=O)c(CN(Cc3ccccc3)C(=S)NCCCN(C)C)cc2c1 | -6.33% (inactive) |
| CCCCN(C(=O)c1ccc(S(=O)(=O)N2CCOCC2)cc1)C1CCS(=O)(=O)C1 (stereo not drawn) | 2.17% (inactive) |
| COCC(=O)Nc1ccc2c(c1)[C@H]1C[C@H](CC(=O)NCc3ccc(OC)cc3)O[C@@H](CO)[C@H]1O2 | -0.814% (inactive) |
| Cn1nnnc1SCC(=O)NNC(=O)c1ccc(Br)cc1 | 20.1% (active) |
| NC(=O)c1ccc(Nc2ccc3nonc3c2[N+](=O)[O-])cc1 | 2.49% (inactive) |
| COc1ccccc1NC(=O)Nc1ccc2c(c1)OC[C@H](C)NC[C@H](C)[C@@H](OC)CN(C)C2=O | 6.5% (inactive) |
| CCN(c1ccccc1)S(=O)(=O)c1ccc2[nH]c(=O)[nH]c2c1 | 23.9% (active) |
| O=C(COC(=O)c1ccccc1)c1ccc2c(c1)OCCO2 | 0.878% (inactive) |
